Source: PubChem (National Center for Advancing Translational Sciences (NCATS))
Rows were chosen to be rich in hits. Some 21% of all compounds tested hit in one or more screens of this group.
Shiga toxin inh: inhibitors of Shiga toxin in Vero cells; Vero cells, Shiga toxin protein synthesis inhibition reporter; inhibition, % at 38.7 µM; 290,000 compounds, 9.2% hits; AID 2315; in the data active = inhibition mostly above about 28%, no sharp cut-off; inactive = mostly below about 43%
CHX counter: affects cycloheximide protein synthesis inhibition readout, counter-screen; AID 2314; max response, %; cell reporter, cycloheximide protein synthesis inhibition counterscreen; 300,000 compounds, 12% hits; in the data active = max response mostly above about 13%, no sharp cut-off; inactive = mostly below about 14%; also: read at 38.3 µM for the half of the compounds with a filed dose
Pf growth 96h: P. falciparum growth inhibition at 96 hours; P. falciparum luciferase reporter growth, 96 h; Potency, µM (titrated, usually from 28.7 µM), usual class: inhibitors; 320,000 compounds, 6.9% hits
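P. falciparum expressing integrated firefly luciferase, in erythrocytes at 2% hematocrit, 0.05% parasitemia, incubated with compounds 96 h at 37 C, 5% CO2. Growth inhibition read as loss of luminescence; two-generation exposure targets delayed-death apicoplast inhibitors.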
AMA1 RON2 block: AMA1-RON2 (P. falciparum) interaction inhibition | Potency, µM (highest dose often 58.2 µM), usual class: inhibitors | 360,000 compounds, 0.2% hits | AlphaScreen AMA1-biotinylated RON2 peptide binding; also: nearly all actives have a fitted effect of over 45% in size
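AMA1 (3D7) with his tag at 25 nM final met compounds first, then biotinylated RON2 peptide at 25 nM; detection used donor plus acceptor beads, 10 µg/mL apiece, read by AlphaScreen after 30 min at room temperature.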
Pf growth 48h: inhibits P. falciparum growth in the first generation, 48 h; P. falciparum luciferase growth in erythrocytes, 48 h; Potency, µM (doses to about 28.7 µM), actives largely listed as inhibitors; 310,000 compounds, 5.9% hits; AID 504832
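In quantitative HTS format, infected erythrocytes bearing luciferase-reporter parasites were treated for a single generation at 37 C. Luminescence after adding detection reagent served as the growth measure.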
HCV inhibitor: HCV inhibition; Potency, µM (titrated, usually from 41.8 µM), actives largely listed as inhibitors; 340,000 compounds, 3.4% hits; Huh7.5.1 HCVcc-Cre infection, luciferase reporter, 44 h; AID 651820
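HCVcc-Cre virus at an moi near 0.5 was added right after compound to cells cultured 4 h from seeding (1,000 cells/well). Luciferase activity was determined 44 h later, 15 min after substrate addition at RT.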
Numbers stand for hits; - = inactive; ? = inconclusive; . = not tested or not shown; [ ] = dose if it differs, or a comment. Unless noted, calls follow the shape of the dose curve; as a rule, active = well fitted curve in the direction sought with a large enough effect; inconclusive = small, poorly fitted or top-dose-only effect, or another doubt; inactive = no such curve, though single readings can be large; an effect the other way counts as inactive or inconclusive.

SMILES | Shiga toxin inh | CHX counter | Pf growth 96h | AMA1 RON2 block | Pf growth 48h | HCV inhibitor
Cc1ccc(C)c(NC(=S)NCCc2ccc(F)cc2)c1 | - | - | ? | - | 13µM | ?
CCn1c(=O)c(C(=O)NCCc2ccccc2)c(O)c2ccccc21 | - | - | - | - | ? | -
N#Cc1cccc(-c2nnc(SCc3ccccc3C#N)o2)c1 | 89 | 46 | - | - | - | -
Cc1cc(C)nc(NCc2ccc(Cl)cc2)n1 | - | - | - | - | ? | -
CC(=O)c1cccc(NC(=O)COc2ccccc2)c1 | - | 18.2 | - | - | - | -
CCOc1cc(/C=N\NC(=O)c2c(C)nc3ccccn23)ccc1O | . | 13 | - | - | - | -
COc1ccc(NC(=O)C(OC(=O)c2ccc([N+](=O)[O-])o2)c2ccccc2)cc1Cl (centres undefined) | - | 20.3 | - | - | - | -
COc1ccc(-c2nc(C#N)c(N3CCCCC3)o2)cc1 | - | - | - | ? | - | -
Cc1c(CC(=O)NC(C)C)c(=O)oc2cc3c(cc12)CCC(C)(C)O3 | 53.9 | 35.4 | - | - | - | -
O=C(CN1CCN(Cc2ccccc2F)CC1)Nc1ccccc1Cl | - | - | - | - | - | -
O=C(/C=C/c1ccco1)Nc1scc(-c2ccccc2)c1C(=O)O | - | 22 | - | - | ? | -
COc1ccc(CN2CCC[C@]3(N[C@H](c4ccc(OC)cc4)[C@@H]4C(=O)N(C)C(=O)[C@@H]43)C2=O)cc1 | . | . | . | - | . | .
CCC(Cc1ccccc1)NC(=O)CCn1cccc1 (centres undefined) | - | - | 5.9µM | - | - | ?
CCC(C)N1CC(O)=C(c2nc3ccccc3[nH]2)C1=N (centres undefined) | 84 | - | . | - | - | -
CCOC(=O)c1nc(Nc2ccc(C(=O)O)cc2)c2ccccc2n1 | - | - | - | - | - | -
O=C(N/N=C/c1ccc(Br)cc1)c1ccc(F)cc1 | 47.2 | 34.6 | - | -[2.32 µM] | ? | -
O=C1NC(=S)N/C1=C\c1ccc(N2CCOCC2)cc1 | - | 28.5 | - | - | - | -
CCN(CC)S(=O)(=O)c1ccc(NC(=O)COC(=O)c2ccc(-n3nc(C)cc3C)cc2)cc1 | - | - | . | - | - | -
CC(C)CCNC(=O)CCc1nnc(COc2ccccc2)o1 | - | - | ? | - | - | -
COc1ccc(N/C=C2\CCc3ccccc3C2=O)cc1 | - | - | - | - | - | -
O=c1c(-c2ccc(Cl)cc2)cnc2n1CCS2 | 67 | 29 | - | ? | - | -
CCc1ccc(Nc2n[n+](-c3ccccc3)c(-c3ccc(N(CC)CC)cc3)s2)cc1 | 51.5 | 34.5 | 3.29µM | - | ? | 11.2µM
COc1ccc(NC(=O)c2oc3ccc(S(=O)(=O)N4CCC5(CC4)OCCO5)cc3c2C)cc1 | - | - | - | - | 3.7µM | 12.6µM
CC12CCC=CC1=C(C=O)C1C2CCC2(C)C(O)CCC12 (centres undefined) | . | . | . | - | . | -
CCN(CC)c1ccc(/C=N\NC(N)=O)cc1 | - | - | - | - | - | -
SMILES | Shiga toxin inh | CHX counter | Pf growth 96h | AMA1 RON2 block | Pf growth 48h | HCV inhibitor
CCOC(=O)c1nc(Nc2ccc(OC)cc2)c2ccccc2n1 | 47.3 | 24.2 | ? | - | - | ?
O=C1CC(c2ccc3c(c2)OCO3)c2cc(O)ccc2O1 (centres undefined) | - | - | . | . | . | .
Cc1ccc2oc(=O)c(/C=C(\O)C(C)(C)C)nc2c1 | - | - | - | - | ? | -
COc1ccnc(Oc2ccc3ccccc3c2)c1C#N | 60 | 61 | - | - | - | -
COc1ccc(-c2cc(C(=O)NC(C)C)no2)cc1 | 58 | - | - | - | . | -
CC(C)C[C@@H](CN1CCC[C@H]1CN1C(=O)C(=O)NC[C@@H]1Cc1ccccc1)N1C[C@H](Cc2ccccc2)N(CC2CCCCC2)C(=O)C1=O | . | . | . | - | . | .
CC1(C)CC(NC(=O)C2CCN(S(=O)(=O)c3ccc(Cl)c(C(F)(F)F)c3)CC2)CC(C)(C)N1 | . | . | . | - | . | ?
CCc1ccc(NC(=O)CSc2nnnn2C)cc1 | 78 | 56 | - | - | - | -
CCSc1nnc(-c2ccccc2N=Cc2c(C)[nH]n(-c3ccccc3)c2=O)c(=O)[nH]1 | - | 12.8 | ? | -[2.32 µM] | - | ?
CN(CC(=O)Nc1cccc(F)c1)C(=O)CCNC(=O)c1ccco1 | . | . | - | - | ? | -
CCCCOC(=O)C[N+](C)(C)CCOC1CC2CCC1(C)C2(C)C (centres undefined) | - | - | ? | - | 1.47µM | -
COc1ccc2oc3c(ccc[n+]3C)c(=O)c2c1 | . | . | . | - | . | .
O=C(Nc1ccc(N2CCN(C(=O)c3ccccc3)CC2)c(Cl)c1)c1ccc(Br)o1 | - | - | - | - | 10µM | ?
COc1cc(Cn2c(N)c(C#N)c3nc4ccccc4nc32)cc(OC)c1 | - | - | 2.3µM | - | ? | ?
COC(=O)c1ccc(Cn2cc(/C=C\[N+](=O)[O-])c3ccccc32)o1 | . | - | ? | - | 4.65µM | -
N#Cc1c(N)n(CCOC(=O)c2cccc(Br)c2)c2nc3ccccc3nc12 | - | - | ? | - | - | -
O=C(c1ccc2nccnc2c1)N1CCN(c2ccccc2)CC1 | - | - | - | - | - | -
Cc1cccc(CS(=O)(=O)c2ncc(Cl)c(C(=O)NCc3ccccc3)n2)c1 | 38 | 24 | - | - | - | ?
COC(=O)C1=C(C)NC(C)=C(C(=O)OC)C1C(=O)OCc1nnc(-c2ccccc2Cl)o1 | . | . | ? | - | - | -
Cc1ccc2nc(SCC(=O)Nc3ncccn3)[nH]c2c1 | - | - | - | - | - | -
COc1ccc(OC)c(CN2C(=O)c3ccccc3C2c2nnnn2C(C)C)c1 (centres undefined) | . | . | . | - | . | .
O=C(COC(=O)c1ccc2ccccc2n1)Nc1cccc(S(=O)(=O)NC2=NCCCCC2)c1 | - | - | - | - | - | -
COc1ccc(NC(=O)CS(=O)(=O)c2cn(CC(=O)N3CCOCC3)c3ccccc23)cc1OC | - | - | 7.38µM | - | - | -
COc1ccccc1C1CCN(c2ccc(CO)cc2[N+](=O)[O-])CC1 | - | 14 | - | ? | - | ?
CCN(CC)S(=O)(=O)c1cc(C(=O)OCC(=O)Nc2cccc(S(=O)(=O)N(C)C)c2)ccc1F | - | - | ? | - | - | -
SMILES | Shiga toxin inh | CHX counter | Pf growth 96h | AMA1 RON2 block | Pf growth 48h | HCV inhibitor
CC(C)c1ccc(NC(=S)N(C)CCc2ccccn2)cc1 | 88 | 30 | -[5.75 µM] | - | - | -
COC(=O)c1ccc2cc(OC)cc([N+](=O)[O-])c2n1 | . | . | . | - | . | -
O=C(COc1ccccc1)NC(=S)Nc1cccc([N+](=O)[O-])c1 | - | - | 1.7µM | - | - | -
Cc1ccc(SCCNC(=S)Nc2cc(C)ccc2C)cc1 | - | - | 8.3µM | - | . | -
CC(C)(C)NC(=O)NC(=O)CSc1n[nH]c(-c2ccccc2Br)n1 | - | - | - | - | - | -
CN(CC(=O)NCCc1ccccc1)S(=O)(=O)c1cccc2nsnc12 | - | - | 8.3µM | - | - | ?
C/C(COc1ccccc1)=N\NC(=O)c1nnn(-c2nonc2N)c1CSc1ccc(C)cc1 | . | . | . | - | . | .
COCCCn1c(=NC(C)=O)c(C#N)cc2c(=O)n3cccc(C)c3nc21 | - | - | ? | - | - | -
CC(=O)Nc1cc(-c2ccc(Cl)cc2)[nH]n1 | - | 43.5 | - | - | - | -
COc1cccc(NC(=O)C2CCCCC2)c1 | 44 | 29 | ? | ? | - | -
